Laboratory results: PubChem BioAssay
The source made the active and inactive calls. No rule for the calls is given here.

target: Pantothenate synthetase (Mycobacterium tuberculosis (strain ATCC 25618 / H37Rv)) (UniProt P9WIL5); test: Coupled enzyme confirmation of inhibitors against recombinant Mtb PanC (AID 375); conditions: coupled enzyme assay; at 10 µM, stronger effect = higher value;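 also: 0% = full reaction with vehicle and 100% = no enzyme background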
Sequence (P9WIL5 whole entry, looked up): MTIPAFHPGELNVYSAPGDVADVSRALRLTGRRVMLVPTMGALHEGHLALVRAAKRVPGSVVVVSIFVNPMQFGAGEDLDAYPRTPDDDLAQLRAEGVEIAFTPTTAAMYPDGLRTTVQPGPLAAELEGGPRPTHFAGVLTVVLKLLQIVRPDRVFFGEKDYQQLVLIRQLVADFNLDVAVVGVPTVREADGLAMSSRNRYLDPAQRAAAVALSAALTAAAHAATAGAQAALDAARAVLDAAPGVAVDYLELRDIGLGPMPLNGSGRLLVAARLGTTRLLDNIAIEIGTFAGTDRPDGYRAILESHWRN

Row | SMILES | inhibition
1 | COc1ccc(-c2onc(C)c2-c2ccccc2)c(O)c1 | 3% (inactive)
2 | O=C(CCn1c(=O)oc2ccccc21)NCc1ccco1 | 1% (inactive)
3 | O=C(NCCN1CCOCC1)C1CC(=O)N(c2ccc(F)c(Cl)c2)C1 (centres undefined) | 7% (inactive)
4 | COc1ccc(-c2nc(N)nc(C)c2Oc2ccccc2Br)c(O)c1 | 0% (inactive)
5 | COc1ccc(OC)c(NC(=O)CSc2nnc(Cc3cccn3C)n2-c2ccc(F)cc2)c1 | 0% (inactive)
6 | c1ccc(-c2nc3nonc3c3nc4ccccc4n23)cc1 | 2% (inactive)
7 | COc1ccc(OCCOC(=O)c2cccc(-n3cnnn3)c2)cc1 | 0% (inactive)
8 | Cc1ccccc1NC(=O)CN1CCC(NC(=O)Nc2ccccc2)CC1 | 4% (inactive)
9 | Cc1cc(C)c(C)c(OCC(=O)NCC2CCCO2)c1 (centres undefined) | 0% (inactive)
10 | CC1(C)CNC(=O)c2sc(N3CCOCC3)nc2C1 | 0% (inactive)
11 | C=CCOC(=O)C1=C(C)NC(=O)NC1c1cn(-c2ccccc2)nc1-c1cccs1 (centres undefined) | 4% (inactive)
12 | CCOC(=O)c1oc2cccc(OC(C)=O)c2c1C | 4% (inactive)
13 | CC(C)n1nc(C(=O)Nc2nc3ccc(S(C)(=O)=O)cc3s2)c2ccccc2c1=O | 0% (inactive)
14 | COCCCNC(=O)CSc1ccc(Cl)cc1 | 0% (inactive)
15 | Cc1nn(C)c(C)c1S(=O)(=O)N1CCCC(C(=O)N2CCN(c3ccc(Cl)cc3)CC2)C1 (centres undefined) | 0% (inactive)
16 | CCN(CC)CCCNC(=O)c1cn(C)c2ccc(S(=O)(=O)N(C)C)cc2c1=O | 10% (inactive)
17 | OCCN1CCN(CC(O)COc2ccc3ccccc3c2)CC1 (centres undefined) | 0% (inactive)
18 | CCOC(=O)c1c(N)nn(C(=O)C(C)C)c1-c1ccccc1 | 0% (inactive)
19 | CC(=O)NCCOc1cccc(OCCNC(C)=O)c1 | 2% (inactive)
20 | O=C(Cn1c(=O)[nH]c2ccsc2c1=O)NC1CCCCCC1 | 7% (inactive)

Row | SMILES | inhibition
21 | CCC(NC(C)C)C(O)c1ccc(O)c2[nH]c(=O)ccc12 (centres undefined) | 0% (inactive)
22 | CN(CC(=O)N1CCCc2c1c(=O)oc1ccc(O)cc21)Cc1ccccc1 | 0% (inactive)
23 | Oc1c(C(c2ccccc2)N2CCc3ccccc3C2)sc2ncnn12 (centres undefined) | 0% (inactive)
24 | CCC1(C)Cc2c(C#N)c(N)n(-c3ccccc3)c(=O)c2CO1 (centres undefined) | 0% (inactive)
25 | COc1ccc(NC2c3ncccc3C(=O)N2Cc2ccccc2)c(OC)c1 (centres undefined) | 0% (inactive)
26 | COCCCn1c2nc3ccccc3nc2c2c(=O)n(-c3ccccc3OC)cnc21 | 11% (inactive)
27 | CCC1(CC)C(=O)C(C)(C)C(=O)OC1c1cccs1 (centres undefined) | 0% (inactive)
28 | CCOC(=O)Nc1ccc2c(CN3C(=O)NC4(CCCC4)C3=O)cc(=O)oc2c1 | 2% (inactive)
29 | C=CCN1C(=O)CS/C1=N/c1nccs1 | 0% (inactive)
30 | O=C(O)CCn1c(SCc2ccccc2)nc2ccccc21 | 0% (inactive)
31 | COc1ccccc1NC(=O)CSc1nnc(-c2ccncc2)o1 | 0% (inactive)
32 | CCCCCn1c(=O)[nH]c2cc(C(=O)NCCN3CCOCC3)ccc2c1=O | 1% (inactive)
33 | COc1ccc(C2C(C(C)=O)=C(C)N=c3s/c(=C\c4ccc5c(c4)OCO5)c(=O)n32)c(OC)c1 (centres undefined) | 0% (inactive)
34 | C#CCSc1nnc(-c2ccccc2)c(=O)[nH]1 | 0% (inactive)
35 | Cc1nc2scc(-c3ccco3)c2c(=O)n1/N=C/N(C)C | 0% (inactive)
36 | O=C(NCc1ccco1)C1CCN(S(=O)(=O)N2CCC3(CC2)OCCO3)CC1 | 0% (inactive)
37 | Cc1ccc(Cn2c(=O)c3ccccc3n3c(CCC(=O)O)nnc23)cc1 | 0% (inactive)
38 | CCN(CC)S(=O)(=O)c1ccc2oc(SCc3ccc(F)cc3)nc2c1 | 5% (inactive)
39 | CCCc1cc(=O)oc2cc(C)cc(OC(=O)c3ccco3)c12 | 0% (inactive)
